Molecules are shown by their SMILES. Records with an inconclusive call do not appear. Calls of active or inactive are those of the source. Calls come from the whole dose curve; as a rule, active = well fitted inhibition curve with a large enough effect; inconclusive = small, poorly fitted or top-dose-only effect; inactive = flat fitted curve, though single readings scatter.
% is set by controls: 0 for no effect and ±100 for the full control effect; potency is the fitted concentration of half-maximal effect.

The test deals with CRL-7250. Briefly: Cytotoxic Profiling of Annotated Libraries Using Quantitative High-Throughput Screening (AID 1296008). Note: nearly all actives have a fitted effect of over 60% in size. The settings on record: Five cell lines viability, CellTiter-Glo ATP luminescence, 48-72 h; max response: active compounds read low. A digest of the protocol:
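Cytotoxicity was measured as CellTiter-Glo ATP luminescence, read after 10 min at room temperature. Compound treatment of the cells lasted 48 or 72 hr at 37 degrees Celsius in a qHTS format.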
Background: Cellular ATP, detected with luciferase, serves as a proxy for viable cell number.
For `CC[C@H]1OC(=O)[C@H](C)[C@@H](O[C@H]2C[C@@](C)(OC)[C@@H](O)[C@H](C)O2)[C@H](C)[C@@H](O[C@@H]2O[C@H](C)C[C@H](N(C)C)[C@H]2O)[C@](C)(O)C[C@@H](C)C(=O)[C@H](C)[C@H]2OC(=O)O[C@@]21C`, the max response was 0.0016% (inactive).

On to `COCCOc1ccc(N2CCN(CCn3ncc4c3nc(N)n3nc(-c5ccco5)nc43)CC2)cc1`, for which the result was inactive.

For `C/C=C/c1ccc2oc(-c3ccc(O)c(OC)c3)c(C)c2c1`, the max response was -27.9% (inactive).

For `CC1OC(OC2C(C)OC(OC3C(OC(=O)C45CCC(C)(C)CC4C4=CCC6C7(C)CCC(OC8OC(C(=O)O)C(O)C(O)C8OC8OC(CO)C(O)C(OC9OC(C)C(O)C(O)C9O)C8O)C(C)(CO)C7CCC6(C)C4(C)CC5)OC(CO)C(O)C3O)C(O)C2O)C(O)C(O)C1O` (stereo not given), the max response was 3.83% (inactive).

Consider `C[C@@H]1O[C@@H](O[C@H]2[C@H](OC(=O)[C@]34CCC(C)(C)C[C@H]3C3=CCC5[C@@]6(C)C[C@H](O)[C@H](O[C@@H]7O[C@H](CO)[C@@H](O)[C@H](O)[C@H]7O)[C@@](C)(CO)C6[C@H](O)C[C@@]5(C)[C@]3(C)C[C@H]4O)OC[C@H](O)[C@@H]2O)[C@H](O)[C@H](O)[C@H]1O[C@@H]1OC[C@@H](O)[C@H](O[C@H]2OC[C@](O)(CO)[C@H]2O)[C@H]1O` (stereo not given in full), for which the compound was called inactive.

On to `OCC1OC(Oc2cc(O)cc(/C=C/c3ccc(O)cc3)c2)C(O)C(O)C1O` (stereo not given), for which the max response was -6.35% (inactive).

For `OC[C@H]1O[C@@H](OC[C@H]2O[C@@H](OC/C=C/c3ccccc3)[C@H](O)[C@@H](O)[C@@H]2O)[C@@H](O)[C@@H]1O`, the max response is 0.699% (inactive).

As for `CN1CCN(C(=O)c2ccc3cc(CCNc4ncnc5ccc(C#N)cc45)ccc3c2)CC1`, the Potency was 4.61 µM (active).

As to `C[C@H](NC(c1cccc2[nH]c(=O)c(=O)[nH]c12)P(=O)(O)O)c1ccc(Br)cc1` (stereo not given in full), the max response was -1.1% (inactive).

As to `C/C(=C\CCC(C)CCO)C(=O)O[C@@H]1[C@@H](O)[C@H](OC2OC=C(C(=O)O)C3CCC(C)(O)C23)O[C@H](CO)[C@H]1O` (stereo not given in full), the result was inactive.

For `CNC(=O)c1ccccc1Nc1nc(Nc2ccc3c(c2OC)CCCC(N2CCN(CCO)CC2)C3)ncc1Cl` (stereo not given), the Potency is 7.31 µM (active).

For `NC(=O)[C@H](O[C@@H]1O[C@H](CO)[C@@H](O)[C@H](O)[C@H]1O)c1ccccc1`, the compound was called inactive.

Regarding `C=C1[C@H](OC(C)=O)[C@H]2[C@@H](OC(C)=O)[C@](C)(OC(C)=O)C[C@]2(OC(C)=O)C(=O)[C@H](C)/C=C/C(C)(C)C(=O)[C@H](OC(=O)C(C)C)[C@H]1OC(C)=O`, the max response was 0.468% (inactive).

As for `CC1=CC2C(CC1OC1OC(CO)C(O)C(O)C1O)C(C)CC(=O)C2C(C)C` (stereo not given), the max response was 0.564% (inactive).

`CC#CC(=O)N1CCC[C@H]1c1nc(-c2ccc(C(=O)Nc3ccccn3)cc2)c2c(N)nccn12`: the max response was -4.15% (inactive).

Take `CC(C)c1nnc(-c2ccc(-c3ccccc3)nc2)n1-c1cccc2nonc12`: the max response is -7.02% (inactive).

With `CC(C)(C)c1ccc(S(=O)(=O)Nc2ccc(Cl)cc2C(=O)c2cc[n+]([O-])cc2)cc1`, the max response was -19.6% (inactive).

Take `CC(C)C1=CC2C(CC[C@]2(C)O)[C@](C)(O)CC1` (stereo not given in full): the max response was -11.6% (inactive).

As for `C=CC1C(OC2OC(CO)C(O)C(O)C2O)OC=C2C(=O)N3C(C(=O)O)Cc4c([nH]c5ccccc45)C3CC21` (stereo not given), the compound was classed as inactive.

Take `CC1(C)CC[C@]2(C(=O)O[C@@H]3O[C@H](CO)[C@@H](O)[C@H](O)[C@H]3O)CC[C@]3(C)C(=CCC4[C@@]5(C)CC[C@H](O[C@@H]6O[C@H](C(=O)O)[C@@H](O)[C@H](O[C@@H]7O[C@H](CO)[C@H](O)[C@H](O)[C@H]7O)[C@H]6O)C(C)(C)C5CC[C@]43C)C2C1` (stereo not given in full): the max response is -0.842% (inactive).

In the case of `O=C(/C=C/c1ccc(O)cc1)OC1[C@H](O)CC(O)(C(=O)O)C[C@H]1O` (stereo not given in full), the max response is -9.1% (inactive).

Regarding `O=C1Nc2ccccc2C(O)(c2ccccc2)C1O` (stereo not given), the max response was 0.0908% (inactive).

For `COc1cc(/C=C/C=O)cc(OC)c1O[C@@H]1O[C@H](CO)[C@@H](O)[C@H](O)[C@H]1O`, the max response is -11.6% (inactive).

Regarding `C=C1C[C@]23C[C@H]1CC[C@H]2[C@@]12CC[C@H](O)[C@@](C)(C(=O)O1)[C@H]2[C@@H]3C(=O)O`, the max response was -11.3% (inactive).

On to `Cc1[nH]nc(C(F)(F)F)c1Cc1sc2c(c1C(=O)N1C[C@](C)(O)CO1)c(=O)n(C)c(=O)n2C(C)C`, for which the max response is -0.426% (inactive).

Source of the values: PubChem BioAssay (NCATS).
